Laboratory results as given in PubChem BioAssay AID1159580 (chemical genetic matrix, 2015).
Values joined by “and” are separate entries in the source; they are usually repeats but may differ in a detail not shown here. Identical values can stand only once. The whole screen tested about 5,500 compounds, of which about 2,000 (36%) were called active. Not shown: some 18% with an inconclusive outcome. No stated cut-off is given here; in the data, active means normalized growth mostly below about 0.91 (no sharp cut-off); inconclusive means no clear call, values can overlap the other calls; inactive means mostly above about 0.92. This is one part of the list.

Assay: chemical genetic growth profiling, strain panel (AID 1159580);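 further: tested at 20 µM; growth read once vehicle control cultures reached saturation at 30 °C; 1 = growth at the plate median or of vehicle wells; lower values mean less growth of the strain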
Conditions: S. cerevisiae deletion strains, growth OD

Measured: normalized growth

CC[C@H]1CN2CCc3cc(OC)c(OC)cc3C2C[C@@H]1CC1NCCc2cc(OC)c(OC)cc21 (some centres undefined)
inactive: locus YAL021C, strain ccr4, hits give low values 0.988 | locus YAL026C, strain drs2, hits give low values 0.989 | locus YAL030W, strain snc1, hits give low values 0.983 | locus YBL061C, strain skt5, hits give low values 1 | locus YBR009C, strain hhf1, hits give low values 0.971 | locus YBR021W, strain FUR4, hits give low values 1.02 | locus YBR023C, strain chs3, hits give low values 0.987 | locus YBR171W, strain sec66, hits give low values 0.996 | locus YBR229C, strain ROT2, hits give low values 0.997 | locus YBR231C, strain swc5, hits give low values 0.993 | locus YBR279W, strain paf1, hits give low values 0.979 | locus YCL011C, strain gbp2, hits give low values 0.983 | locus YCL016C, strain dcc1, hits give low values 0.996 | locus YCL029C, strain bik1, hits give low values 0.989 | locus YCL069W, strain vba3, hits give low values 0.98 | locus YCR088W, strain abp1, hits give low values 0.995 | locus YDL005C, strain med2, hits give low values 0.988 | locus YDL035C, strain GPR1, hits give low values 1.01 | locus YDL040C, strain nat1, hits give low values 0.965 | locus YDL074C, strain BRE1, hits give low values 1 | locus YDL101C, strain DUN1, hits give low values 1.01 | locus YDL134C, strain PPH21, hits give low values 1 | locus YDL185W, strain tfp1, hits give low values 1 | locus YDL192W, strain arf1, hits give low values 0.987 | locus YDR001C, strain nth1, hits give low values 0.982 | locus YDR069C, strain doa4, hits give low values 0.946 | locus YDR101C, strain arx1, hits give low values 0.988 | locus YDR137W, strain rgp1, hits give low values 0.961 | locus YDR150W, strain NUM1, hits give low values 1.02 | locus YDR159W, strain sac3, hits give low values 0.899 | locus YDR162C, strain NBP2, hits give low values 1.03 | locus YDR195W, strain ref2 0.914 | locus YDR297W, strain sur2, hits give low values 0.979 | locus YDR318W, strain mcm21, hits give low values 1.01 | locus YDR334W, strain swr1, hits give low values 0.929 | locus YDR335W, strain msn5, hits give low values 0.974 | locus YDR388W, hits give low values 0.994 | locus YDR392W, strain spt3, hits give low values 0.917 | locus YDR502C, strain sam2, hits give low values 0.971 | locus YEL003W, strain gim4, hits give low values 0.979 | locus YEL037C, strain rad23, hits give low values 0.968 | locus YEL061C, strain CIN8 (second series), hits give low values 0.978 | locus YEL061C, strain CIN8, hits give low values 1.01 | locus YER015W, strain faa2, hits give low values 0.979 | locus YER016W, strain bim1, hits give low values 1.04 | locus YER110C, hits give low values 0.996 | locus YER111C, strain swi4, hits give low values 0.973 | locus YER155C, strain BEM2 (second series), hits give low values 0.962 | locus YER155C, strain BEM2, hits give low values 1.01 | locus YER167W, strain BCK2, hits give low values 1.01 | locus YFR010W, strain ubp6, hits give low values 0.956 | locus YGL078C, strain dbp3, hits give low values 0.986 | locus YGL086W, strain mad1, hits give low values 0.968 | locus YGL167C, strain pmr1, hits give low values 0.96 | locus YGL173C, strain kem1, hits give low values 0.962 | locus YGL227W, strain vid30, hits give low values 0.983 | locus YGL240W, strain doc1, hits give low values 0.945 | locus YGL248W, strain PDE1, hits give low values 1.02 | locus YGL253W, strain hxk2, hits give low values 0.95 | locus YGR078C, strain PAC10, hits give low values 1.02 | locus YGR135W, strain pre9, hits give low values 1.01 | locus YGR252W, strain gcn5, hits give low values 1 | locus YHR013C, strain ard1, hits give low values 0.941 | locus YHR027C, strain rpn1, hits give low values 0.985 | locus YHR030C, strain SLT2, hits give low values 1.01 and 1.04 | locus YHR079C, strain IRE1 (second series), hits give low values 1 | locus YHR079C, strain IRE1, hits give low values 1.12 | locus YHR094C, strain hxt1, hits give low values 0.997 | locus YHR129C, strain ARP1, hits give low values 1.01 | locus YHR142W, strain chs7, hits give low values 0.972 | locus YHR200W, strain rpn10, hits give low values 1.01 | locus YIL066C, strain RNR3, hits give low values 0.993 | locus YIL073C, strain SPO22, hits give low values 1.02 | locus YIL125W, strain kgd1, hits give low values 0.995 | locus YIR030C, strain dcg1, hits give low values 0.994 | locus YJL092W, strain hpr5, hits give low values 0.987 | locus YJL095W, strain BCK1 (second series), hits give low values 0.977 | locus YJL095W, strain BCK1, hits give low values 1.04 and 1.05 | locus YJL115W, strain asf1, hits give low values 0.962 | locus YJL129C, strain trk1, hits give low values 0.983 | locus YJL134W, strain LCB3, hits give low values 1.01 | locus YJL154C, strain vps35, hits give low values 0.979 | locus YJL164C, strain tpk1, hits give low values 0.978 | locus YJL166W, strain qcr8, hits give low values 0.962 | locus YJL168C, strain set2, hits give low values 1 | locus YJL187C, strain SWE1 (second series), hits give low values 1.02 | locus YJL187C, strain SWE1, hits give low values 0.979 | locus YJR043C, strain POL32, hits give low values 1.02 | locus YJR066W, strain TOR1, hits give low values 0.996 | locus YKL068W, hits give low values 1.01 | locus YKL085W, strain MDH1 (second series), hits give low values 1.02 | locus YKL085W, strain MDH1, hits give low values 1.02 | locus YKL160W, strain elf1, hits give low values 1.01 | locus YKR001C, strain vps1, hits give low values 1 | locus YKR026C, strain gcn3, hits give low values 0.986 | locus YKR091W, strain srl3, hits give low values 0.987 | locus YLL001W, strain dnm1, hits give low values 0.985 | locus YLL026W, hits give low values 0.992 | locus YLL041C, strain sdh2, hits give low values 0.989 | locus YLR027C, strain aat2, hits give low values 0.989 | locus YLR039C, strain RIC1, hits give low values 1.01 | locus YLR058C, strain SHM2, hits give low values 1.01 | locus YLR102C, strain apc9, hits give low values 0.999 | locus YLR113W, strain HOG1, hits give low values 1.06 | locus YLR221C, strain rsa3, hits give low values 0.984 | locus YLR258W, strain gsy2, hits give low values 0.985 | locus YLR262C, strain YPT6 (second series), hits give low values 0.978 | locus YLR262C, strain YPT6, hits give low values 1.06 | locus YLR268W, strain sec22, hits give low values 0.98 | locus YLR320W, strain mms22, hits give low values 0.948 | locus YLR330W, strain CHS5, hits give low values 1.01 | locus YLR342W, strain FKS1 (second series), hits give low values 0.987 | locus YLR342W, strain FKS1, hits give low values 1 | locus YLR357W, strain rsc2, hits give low values 0.967 | locus YLR370C, strain arc18, hits give low values 0.98 | locus YLR371W, strain rom2, hits give low values 0.994 | locus YLR384C, strain iki3, hits give low values 0.972 | locus YLR418C, strain cdc73, hits give low values 0.997 | locus YML016C, strain PPZ1, hits give low values 1.01 | locus YML032C, strain rad52, hits give low values 1.01 | locus YML120C, strain ndi1, hits give low values 0.977 | locus YML124C, strain tub3, hits give low values 0.994 | locus YMR058W, strain fet3, hits give low values 0.986 | locus YMR078C, strain ctf18, hits give low values 0.996 | locus YMR125W, strain sto1, hits give low values 0.975 | locus YMR129W, hits give low values 0.97 | locus YMR205C, strain PFK2, hits give low values 0.935 | locus YMR223W, strain ubp8, hits give low values 1.02 | locus YMR231W, strain pep5, hits give low values 0.979 | locus YMR263W, strain SAP30, hits give low values 1.02 | locus YMR307W, strain GAS1, hits give low values 1.08 | locus YNL067W, strain RPL9B, hits give low values 1.01 | locus YNL071W, strain lat1, hits give low values 0.956 | locus YNL128W, strain TEP1, hits give low values 1.01 | locus YNL183C, strain NPR1, hits give low values 1 | locus YNL209W, strain ssb2, hits give low values 0.99 | locus YNL233W, strain BNI4, hits give low values 1.01 | locus YNL248C, strain rpa49, hits give low values 0.961 | locus YNL250W, strain rad50, hits give low values 1.01 | locus YNL271C, strain bni1, hits give low values 0.998 | locus YNL298W, strain CLA4, hits give low values 1 | locus YNL307C, strain MCK1, hits give low values 0.997 | locus YNL322C, strain KRE1 (second series), hits give low values 0.983 | locus YNR049C, strain mso1, hits give low values 0.967 | locus YNR052C, strain pop2, hits give low values 1 | locus YOL006C, strain TOP1, hits give low values 1.03 | locus YOL012C, strain htz1 1.06 | locus YOL147C, strain pex11, hits give low values 0.994 | locus YOR001W, strain rrp6, hits give low values 0.98 | locus YOR061W, strain CKA2, hits give low values 1.02 | locus YOR069W, strain VPS5, hits give low values 1.01 | locus YOR070C, strain gyp1, hits give low values 1 | locus YOR080W, strain dia2, hits give low values 0.926 | locus YOR083W, strain WHI5, hits give low values 0.987 | locus YOR106W, strain vam3, hits give low values 1.01 | locus YOR136W, strain idh2, hits give low values 0.988 | locus YOR144C, strain elg1, hits give low values 1 | locus YOR184W, strain ser1, hits give low values 0.987 | locus YOR231W, strain MKK1, hits give low values 1.05 | locus YOR265W, strain rbl2, hits give low values 0.993 | locus YOR270C, strain vph1, hits give low values 0.958 | locus YOR290C, strain snf2, hits give low values 0.995 | locus YOR316C, strain cot1, hits give low values 0.992 | locus YPL051W, strain arl3, hits give low values 1.01 | locus YPL078C, strain atp4, hits give low values 1 | locus YPL106C, strain sse1, hits give low values 0.943 | locus YPL240C, strain hsp82, hits give low values 0.991 | locus YPL241C, strain CIN2, hits give low values 1.01 | locus YPL256C, strain CLN2, hits give low values 1.07 | locus YPR119W, strain clb2, hits give low values 1 | locus YPR141C, strain kar3, hits give low values 1 | locus YPR163C, strain tif3, hits give low values 0.985 | locus YPR167C, strain met16, hits give low values 1 | strain wtn01, hits give low values 0.96
